From PubChem
TEAD-YAP inh = TEAD-YAP interaction inhibition. actives 1.4% (n = 640,000). HEK-TIYL cells, TEAD-Gal4/YAP UAS-luciferase luminescence. inhibition, % at 9.12 µM; in the data active = inhibition above about 32%;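 note: 0% = median of test compound wells and 100% = reference inhibitor wells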
FBW7 activator = human FBW7 E3 ligase activation, primary screen; Q969H0; AlphaScreen FBW7–phospho-cyclin E peptide binding, activator screen; normalized activity (activation), % at 26.1 µM; actives 0.13% (n = 650,000); AID 1259310; in the data active = normalized activity above about 1.9%;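 note: purified mutant Fbw7 with reduced substrate affinity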
GPR151 ag = activates the human receptor GPR151. PathHunter beta-arrestin GPR151 cells, luminescence. activation, % at 11.2 µM. AID 1508602. Q8TDV0. actives 1% (n = 650,000); in the data active = activation above about 4.9%;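 note: 0% = median of compound wells and 100% = cells with positive control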
MITF primary = inhibitors of human MITF. AlphaScreen MITF homodimerization, bead proximity signal. actives 0.91% (n = 650,000). inhibition, % at 2.6 µM; in the data active = inhibition above about 50%;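 note: 0% = vehicle wells with protein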
An asterisk follows results filed as active. In the library only some 3.5% were active in any assay of this set; here they are far more common.

SMILES	TEAD-YAP inh	FBW7 activator	GPR151 ag	MITF primary
Nc1ncc(Br)cc1S(=O)(=O)Nc1ccc(F)cc1F	1	0	0	-9
Cc1nc2ncccn2c1-c1csc(Nc2ccc(N(C)C)cc2)n1	52*	0	-2	26
O=C(NCCCn1ccnc1)NC(C(F)(F)F)C(F)(F)F	5	0	1	0
Cc1ccc(Nc2nc(NCc3ccccc3)c3ccccc3n2)cc1	36*	0	0	5
CCOc1ccc2ccc(OCC)c(/C=C3/NC(=S)NC3=O)c2c1	57*	0	-1	-3
O=C(NCCSCc1ccco1)c1ccc(CSc2ccccc2)cc1	-2	0	-1	4
O=[N+]([O-])c1cc(S(=O)(=O)N2CCOCC2)ccc1Oc1ccc(Cl)c2ccccc12	7	0	0	-1
Cc1ccc(O)c(N=Nc2ncn[nH]2)c1	80*	-2	3	47
COc1ccc(CCNc2nc(-c3c(C)nn(C)c3C)ncc2C)cc1	3	0	2	11
COc1ccc(-c2cc(N3CCCN(C)CC3)ncn2)cc1	-14	0	-1	10
Cc1cncc2cccc(NC3CCCN(C(=O)C(O)c4ccc(Br)cc4)C3)c12 (configuration not stated)	47*	0	2	2
Cc1ccc(S(=O)(=O)Nc2ccc(Cl)c3cccnc23)cc1	58*	0	-1	-11
O=C1NC(=O)N(c2ccc([N+](=O)[O-])cc2)C(=O)/C1=C/c1ccco1	-2	0	0	78*
Cc1cccc(NC(=O)CN2CCC(c3nc4ccccc4[nH]3)CC2)c1	10	0	-1	5
Cc1ccc2cc(C=O)c(N3CCOCC3)nc2c1	5	0	1	11
OCC1CCCN1c1nc(NCCN2CCOCC2)c2ncn(-c3ccsc3)c2n1 (configuration not stated)	61*	0	0	12
Cc1cnc(Nc2ccc3ncccc3c2)nc1Nc1ccc(N2CCOCC2)cc1	47*	0	3	4
COC(=O)c1ccc2c(c1)C(=O)/C(=C/c1ccc(O)cc1)O2	52*	0	2	0
O=C(Nc1ccc(N2CCCC2)cc1)c1cc([N+](=O)[O-])ccc1N1CCOCC1	-10	0	2	8
COc1ccc(-c2ccc(/C=C/C(=O)c3ccco3)o2)cc1	-42	0	4	63*
COc1ccc(C2CC(=O)c3c([nH]c(C(=O)OCCSC)c3C)C2)cc1 (configuration not stated)	-3	0	1	18
COC(=O)c1ccc(CSc2ncc(CO)n2Cc2ccc(Cl)cc2)o1	0	0	0	-5
OC(COc1ccccc1)CN1C2=NCCN2c2ccccc21 (configuration not stated)	-2	0	0	-8
Cc1cc(C=C2C(=O)N(C)C(=S)N(C)C2=O)c(C)n1-c1ccc(Cl)c(C(=O)O)c1	3	0	-1	68*
O=C(NCCOc1ccccc1)c1cccc(Nc2ccncc2)n1	-8	0	1	-8
SMILES	TEAD-YAP inh	FBW7 activator	GPR151 ag	MITF primary
Cc1ccc2nc(-c3ccccc3)cc(C(=O)N3CCC(C(N)=O)CC3)c2c1	2	0	-1	-7
CC(=O)c1cccc(NC(=O)COc2ccc(C3CCCCC3)cc2)c1	-7	0	0	10
CCOc1ccc(C2NC(=O)NC(C)=C2C(=O)OCc2ccc3c(c2)OCO3)cc1 (configuration not stated)	56*	0	0	15
COc1ccc(NC(=O)c2c(Cl)nc(Cl)c([N+](=O)[O-])c2Cl)cc1	85*	0	3	-2
Cc1nc(NCc2ccc3c(c2)OCO3)c2c(C)c(C)sc2n1	39*	0	2	6
Cn1cccc1/C=N/NC(=O)c1nc(N)n[nH]1	-14	0	-1	-3
O=C1OC(c2cccc(Cl)c2)=N/C1=C\c1ccccc1	73*	0	-8	-9
Oc1ccc(Cl)cc1C1CC(c2ccc3c(c2)OCO3)=NC(c2ccccc2Cl)N1 (configuration not stated)	-23	0	0	11
COc1ccc(-c2[nH]nc3nc(-c4ccc(N5CCN(C)CC5)nc4)ccc23)cc1OC	-44	1	1	20
COc1ccc(CCNc2cc(-c3ccccc3)ncn2)cc1	-5	1.9*	0	5
O=C1CCCN1CCCNc1nc(NC2CC2)c2ncn(-c3ccccc3)c2n1	42*	0	-2	5
COC(=O)c1ccccc1NC(=O)Cn1c(-c2nonc2N)nc2ccccc21	54*	0	0	11
COC(=O)c1ccc(C)c(NS(=O)(=O)c2ccc3ccccc3c2)c1	53*	0	1	-3
